Source: PubChem BioAssay
FLuc counter – firefly luciferase modulation, counter-screen for miR-21 project; P08659; purified FLuc, Km substrates, luminescence inhibition; Potency, µM (highest dose often 57.5 µM), without a hit: at the highest dose activity change, negative = inhibition, hits mostly inhibitors; 360,000 tested, 6.9% active; AID 588342;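 note: plate controls were vehicle for no effect and reference inhibitor for full effect; nearly all actives have a fitted effect of over 55% in size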
Target sequence (P08659 whole entry, looked up): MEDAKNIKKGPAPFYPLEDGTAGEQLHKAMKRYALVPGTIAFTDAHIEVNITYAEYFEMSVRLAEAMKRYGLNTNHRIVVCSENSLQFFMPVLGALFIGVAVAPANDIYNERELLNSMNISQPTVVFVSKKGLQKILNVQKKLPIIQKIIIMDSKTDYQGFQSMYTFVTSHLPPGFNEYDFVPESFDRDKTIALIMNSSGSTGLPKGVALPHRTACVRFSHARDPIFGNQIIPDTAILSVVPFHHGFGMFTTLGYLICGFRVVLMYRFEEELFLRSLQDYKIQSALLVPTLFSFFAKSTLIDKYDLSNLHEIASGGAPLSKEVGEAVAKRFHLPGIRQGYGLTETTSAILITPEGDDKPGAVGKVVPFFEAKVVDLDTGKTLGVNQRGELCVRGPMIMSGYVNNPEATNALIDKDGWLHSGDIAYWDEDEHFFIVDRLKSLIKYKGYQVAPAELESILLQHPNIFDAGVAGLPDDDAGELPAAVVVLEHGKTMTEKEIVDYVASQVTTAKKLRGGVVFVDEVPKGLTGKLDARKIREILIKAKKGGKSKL
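Purified P. pyralis luciferase (10nM final) with 10uM D-luciferin and 10uM ATP (Km levels) in 50mM Tris acetate pH 7.5, 10mM Mg acetate, 0.01% Tween-20, 0.05% BSA; qHTS 6-point titration, ~60 µM downward; luminescence read.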
SMN2 splice up – increases expression of the SMN2 splice variant; HEK293 SMN2-luciferase splicing reporter, luminescence, 30-36 h; Potency, µM (highest dose often 46.1 µM), without a hit: at the highest dose activity change, positive = activation, usual class: activators; 210,000 tested, 2.8% active; note: % of control where 0% means no effect; nearly all actives have a fitted effect of over 55% in size
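HEK293 cells carry an SMN2 minigene-luciferase reporter in which exon 7 inclusion puts luciferase in frame. Cells were seeded at 2000 cells/well, attached for 10-12 hours, then exposed to compounds for 30-36 hours at 37C before ONE-Glo luminescence.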
KinaseGlo FLuc – Kinase-Glo luciferase inhibition (counter-screen); Potency, µM (doses to about 38.3 µM), for the others: at the top dose activity change, negative = inhibition, actives largely listed as inhibitors; 200,000 tested, 0.28% active; Q27757; Kinase-Glo luciferase, ATP luminescence, 8 min; note: % is set by controls: 0 for no effect and ±100 for the full control effect; nearly all actives have a fitted effect of over 60% in size
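Light output from Kinase-Glo luciferase with luciferin and 10 uM ATP in 50 mM imidazole pH 7.2, KCl, MgCl2, Tween 20, BSA; compound pin-delivered, 8-min ambient incubation, then luminescence read.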
Rab9 promoter act – activators of Rab9 promoter | Huh7 Rab9 promoter-luciferase reporter, luminescence, 24 h | Potency, µM (doses to about 9.22 µM), inactives show at the highest dose activation, negative = inhibition, usual class: activators | AID 485297 | 320,000 tested, 2.8% active; note: % of control where 0% means no effect; nearly all actives have a fitted effect of over 60% in size
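Measured in stably transfected Huh7 cells bearing a Rab9 promoter–luciferase construct: 24 h compound treatment at 37 °C, followed by luminescence detection.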
ELG1 genotox – genotoxicity induction in ELG1-luciferase HEK293T cells; HEK293T ELG1-luciferase reporter, luminescence, 16 h; Potency, µM (titrated, usually from 46 µM), for the others: at the highest dose activity change, positive = activation, most hits filed as activators; 330,000 tested, 1.3% active; AID 504466; note: % of control where 0% means no effect; nearly all actives have a fitted effect of over 60% in size
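Step 1: seed 2,000 HEK293T ELG1-luciferase cells per well. Step 2: add compound or DMSO, incubate 16 hr at 37 °C. Step 3: ONE-Glo, 30 min at room temperature, read luminescence.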
NPC1 promoter act – activates the NPC1 promoter; Potency, µM (doses to about 9.22 µM), for inactives: at the highest dose activation, actives largely listed as activators; 320,000 tested, 2.4% active; Huh7 NPC1 promoter luciferase reporter, 24 h; note: % of control where 0% means no effect; nearly all actives have a fitted effect of over 60% in size
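Compounds in DMSO were transferred onto Huh7 NPC1-luciferase reporter cells pre-incubated 2 h; after 24 h at 37 °C, Amplite reagent was dispensed and luminescence recorded 10 min later.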
Numbers without * were called inactive; ? = inconclusive; . = not tested or not shown; [ ] = remark or other dose. Most compounds without a hit are left out; they make up all but 7.4% or so of the library. Calls come from the whole dose curve; as a rule, active = well fitted curve in the direction sought with a large enough effect; inconclusive = small, poorly fitted or top-dose-only effect, or another doubt; inactive = no such curve, though single readings can be large; an effect the other way counts as inactive or inconclusive. Potency is the fitted concentration of half-maximal effect.

SMILES	FLuc counter	SMN2 splice up	KinaseGlo FLuc	Rab9 promoter act	ELG1 genotox	NPC1 promoter act
COc1cc(OC)cc(C(=O)O/N=C(\N)c2ccncc2)c1	?	-2.1%	-2.8%	-2.0%	-1.6%	2.1%
N#Cc1ccc(OC(=O)c2cc(-c3ccc4c(c3)OCCO4)on2)cc1	21.3µM*	.	.	.	.	.
CC(C)(C)OC(=O)N1CCC(c2c(C(=O)NCc3ccc4c(c3)OCO4)cnn2-c2ccc(F)cc2F)CC1	4.4%	.	.	.	.	.
O=C(NC[C@H](O)c1ccccc1)c1ccccc1	.	14.1µM*	-12.4%	.	.	.
COc1cccc2oc3cc(C#Cc4ccccn4)ccc3c(=O)c12	4.78µM*	.	.	3.16µM*	18.7%	2.51µM*
CC1CCN(C(=O)CSCc2ccc(Cl)cc2)CC1	19µM*	?	-3.3%	3.16µM*	14.6µM*	?
CCc1ccc(NC(=O)C(=O)NCCc2csc(-c3cccc(F)c3)n2)cc1	-2.1%	.	.	.	.	.
O=C(O)c1ccc(N/N=C/c2cc(Br)cs2)cc1	0.239µM*	.	.	0.1µM*	?	0.0891µM*
COc1ccc2ccccc2c1/C=N/Nc1cccc(C(=O)O)c1	8.49µM*	.	.	0.891µM*	?	1.12µM*
C/C(=N/NC(=O)c1cccc(N2CCCC2=O)c1)c1ccncc1	15.1µM*	.	-5.0%	3.16µM*	?	?
Cc1cc(C)cc(NC(=O)c2ccc3oc(=O)c(S(=O)(=O)c4ccc(F)cc4)cc3c2)c1	-0.1%	5.3%	.	.	.	.
O=[N+]([O-])c1ccccc1OCc1nc(-c2cccs2)no1	6.75µM*	12.6µM*	-0.6%	2.51µM*	?	2.51µM*
CCOC(=O)c1cc(-c2ccccc2)n(CC2CC(c3ccc(OC)cc3)=NO2)n1 (stereo not drawn)	-1.3%	.	.	-3.6%	-10.3%	-5.4%
CC(C)(C)NCC(O)COc1ccccc1C1CCCC1 (stereo not drawn)	-0.6%	.	.	-4.2%	-59.7%	-4.2%
COc1ccc2[nH]c(C(=O)N/N=C/c3ccc(O)cc3O)cc2c1	10.7µM*	.	.	-1.7%[1.84 µM]	15.3%	-36.2%
COc1cccc(NC(=O)Cn2cnc3c(oc4nc5c(cc43)CCCC5)c2=O)c1	-1.8%	.	.	-4.0%	?	-0.9%
O=C(C[C@@H]1C/C=C\CCC(=O)OC[C@H](Cc2ccccc2)NC1=O)N[C@@H](CO)Cc1ccccc1	.	.	.	.	-0.6%	.
CCOC(=O)c1c(C)cc(O)c(C=O)c1O	.	-10.0%	-7.5%	.	.	.
Cc1cc(NC(=O)c2cccc3ccccc23)cc(C)c1OCC(=O)N1CCOCC1	?	-13.2%	6.2%	-5.1%	-8.8%	-0.7%
CCCCc1nc2cc(C(=O)N3CCN(c4nc(C)cnc4C)CC3)ccc2o1	15.1µM*	.	.	?	3.9%	?
COc1ccc(-n2cc(CNCCc3cscn3)c(-c3ccccc3Cl)n2)cc1	23.9µM*	.	-5.2%	-0.2%	-2.1%	-1.1%
O=C(Nn1cnnc1)c1ccncc1	-1.4%	.	.	-1.1%	-0.7%	-0.3%
COc1cc(/C=C2\SC(=S)N(NC(=O)c3cccc(O)c3)C2=O)ccc1O	10.7µM*	.	.	20.0%	0.2%	3.0%
O=C(NCc1ccccc1Cl)c1ccc(NC(=O)N2CCSc3ccccc32)cc1	-9.0%	5.1%	.	.	.	.
COc1ccc(/C=C2\SC(=S)N(CC(=O)N(C)C3CCS(=O)(=O)C3)C2=O)cc1 (stereo not drawn)	19µM*	.	.	-0.3%	3.5%	13.4%
CCCOc1ccc(C2c3c(oc4ccccc4c3=O)C(=O)N2c2nc(C)c(C(=O)OCC)s2)cc1 (stereo not drawn)	1.4%	0.2%	.	.	.	.
COc1ccc(NC(=O)CN(C)C(=O)c2ccc(NS(=O)(=O)c3cccc([N+](=O)[O-])c3)cc2)cc1	23.9µM*	.	.	-2.1%	-2.7%	3.1%
Cc1nc(NC(=O)/C=C/c2ccccc2)sc1C(=O)Nc1ccccc1Cl	12µM*	12.9%	0.1%	-5.8%	12.0%	1.0%
